# Laboratory results as given in PubChem BioAssay (NCATS).
# Unmarked numbers belong to inactive results. Records with an inconclusive call do not appear. Entries that show only a call come without a potency. Active and inactive are the calls of the source. Unless noted, calls follow the shape of the dose curve; as a rule, active = well fitted curve in the direction sought with a large enough effect; inconclusive = small, poorly fitted or top-dose-only effect, or another doubt; inactive = no such curve, though single readings can be large; an effect the other way counts as inactive or inconclusive.
# Columns and labels:
# [1] = target: Rap guanine nucleotide exchange factor 3 (Homo sapiens) (UniProt O95398); experiment: Confirmatory qHTS for agonist of cAMP-regulated guanine nucleotide exchange factor 3 (EPAC1) (AID 1645881);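 also: EPAC1 catalysed release of BODIPY-GDP from Rap1B seen as fluorescence loss; nearly all actives have a fitted effect of over 75% in size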
# Sequence of Rap guanine nucleotide exchange factor 3 (Homo sapiens) (O95398 whole entry, looked up): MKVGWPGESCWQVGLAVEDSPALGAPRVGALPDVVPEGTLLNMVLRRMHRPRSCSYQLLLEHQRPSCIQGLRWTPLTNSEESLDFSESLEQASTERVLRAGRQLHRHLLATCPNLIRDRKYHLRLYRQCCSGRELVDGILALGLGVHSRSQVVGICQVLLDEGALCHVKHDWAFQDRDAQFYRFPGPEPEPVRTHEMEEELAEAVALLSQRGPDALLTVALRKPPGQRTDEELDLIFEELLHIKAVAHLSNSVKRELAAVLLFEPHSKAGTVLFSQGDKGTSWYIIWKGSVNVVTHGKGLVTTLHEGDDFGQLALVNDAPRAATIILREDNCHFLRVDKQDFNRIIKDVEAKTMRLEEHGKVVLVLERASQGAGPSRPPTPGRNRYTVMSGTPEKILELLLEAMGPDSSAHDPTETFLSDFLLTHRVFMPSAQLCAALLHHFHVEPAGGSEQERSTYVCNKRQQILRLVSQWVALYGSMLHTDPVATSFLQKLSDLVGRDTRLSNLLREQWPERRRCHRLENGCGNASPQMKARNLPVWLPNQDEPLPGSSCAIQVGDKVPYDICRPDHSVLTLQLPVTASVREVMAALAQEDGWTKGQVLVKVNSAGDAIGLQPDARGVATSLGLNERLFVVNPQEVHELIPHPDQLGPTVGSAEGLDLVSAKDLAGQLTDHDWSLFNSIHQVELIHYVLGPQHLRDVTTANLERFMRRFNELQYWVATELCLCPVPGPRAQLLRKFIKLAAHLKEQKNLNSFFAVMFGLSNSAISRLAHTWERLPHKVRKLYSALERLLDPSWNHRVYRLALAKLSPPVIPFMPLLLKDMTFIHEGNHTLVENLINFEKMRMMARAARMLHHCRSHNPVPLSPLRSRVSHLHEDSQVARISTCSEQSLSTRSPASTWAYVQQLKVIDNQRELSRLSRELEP
# [2] = target: Rap guanine nucleotide exchange factor 4 (Homo sapiens) (UniProt Q8WZA2); experiment: Confirmatory qHTS for agonist of cAMP-regulated guanine nucleotide exchange factor 4 (EPAC2) (AID 1645884);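 also: nucleotide exchange releases bodipy-GDP from Rap1 and this lowers its fluorescence; nearly all actives have a fitted effect of over 65% in size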
# Sequence of Rap guanine nucleotide exchange factor 4 (Homo sapiens) (Q8WZA2 whole entry, looked up): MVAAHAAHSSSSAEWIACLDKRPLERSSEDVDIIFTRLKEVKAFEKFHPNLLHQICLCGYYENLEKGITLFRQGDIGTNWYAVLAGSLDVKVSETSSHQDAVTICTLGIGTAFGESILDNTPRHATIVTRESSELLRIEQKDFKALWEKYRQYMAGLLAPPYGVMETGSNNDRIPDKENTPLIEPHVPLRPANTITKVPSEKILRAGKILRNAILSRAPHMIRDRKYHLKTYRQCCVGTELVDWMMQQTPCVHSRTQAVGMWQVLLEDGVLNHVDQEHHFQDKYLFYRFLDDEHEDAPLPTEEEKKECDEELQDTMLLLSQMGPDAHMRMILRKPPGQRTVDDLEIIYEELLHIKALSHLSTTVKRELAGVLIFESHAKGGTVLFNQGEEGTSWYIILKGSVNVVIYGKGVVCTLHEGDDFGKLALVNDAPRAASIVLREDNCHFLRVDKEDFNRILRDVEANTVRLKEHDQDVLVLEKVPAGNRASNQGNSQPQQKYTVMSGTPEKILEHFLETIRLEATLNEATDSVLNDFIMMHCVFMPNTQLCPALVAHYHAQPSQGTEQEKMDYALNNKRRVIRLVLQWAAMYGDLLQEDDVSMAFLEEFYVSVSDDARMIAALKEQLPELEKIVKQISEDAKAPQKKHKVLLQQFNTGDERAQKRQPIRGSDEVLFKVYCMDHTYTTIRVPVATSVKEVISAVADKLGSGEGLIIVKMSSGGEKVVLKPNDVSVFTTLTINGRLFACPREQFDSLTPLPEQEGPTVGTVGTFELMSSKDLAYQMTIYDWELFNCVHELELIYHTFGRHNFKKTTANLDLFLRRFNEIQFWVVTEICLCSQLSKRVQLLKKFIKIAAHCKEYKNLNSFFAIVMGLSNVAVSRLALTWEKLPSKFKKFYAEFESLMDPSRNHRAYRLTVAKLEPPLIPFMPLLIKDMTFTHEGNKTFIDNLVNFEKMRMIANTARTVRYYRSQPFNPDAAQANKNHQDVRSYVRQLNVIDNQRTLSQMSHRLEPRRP
# [3] = target: Rap guanine nucleotide exchange factor 4 (Homo sapiens) (UniProt Q8WZA2); experiment: Confirmatory qHTS for antagonist of cAMP-regulated guanine nucleotide exchange factor 4 (EPAC2) (AID 1645885); also: nearly all actives have a fitted effect of over 25% in size
# [4] = target: Rap guanine nucleotide exchange factor 3 (Homo sapiens) (UniProt O95398); experiment: Counterscreen qHTS for agonist of cAMP-regulated guanine nucleotide exchange factor 3 (EPAC1) (AID 1645889); also: nearly all actives have a fitted effect of over 40% in size
# Summary of the method: (§1)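 Rap1B–BODIPY-GDP (250 nM) with 50 uM GDP; compounds pin-transferred to 9.74 nM–152 uM final (activator) or from 7.32 nM upwards (inhibitor). Fluorescence Ex/Em 480/540 nm read at 5 and 30 min, then after adding cAMP or buffer, at room temperature.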
# [5] = target: Tumor susceptibility gene 101 protein (Homo sapiens) (UniProt Q99816); experiment: qHTS Assay for Iinhibitors of HIV-1 Budding by Blocking the Interaction of PTAP/TSG101: Hit Validation (AID 651600); also: potency is read from the fitted curve at half-maximal effect; nearly all actives have a fitted effect of over 70% in size
# Sequence of Tumor susceptibility gene 101 protein (Homo sapiens) (Q99816 whole entry, looked up, the tested form may be a part): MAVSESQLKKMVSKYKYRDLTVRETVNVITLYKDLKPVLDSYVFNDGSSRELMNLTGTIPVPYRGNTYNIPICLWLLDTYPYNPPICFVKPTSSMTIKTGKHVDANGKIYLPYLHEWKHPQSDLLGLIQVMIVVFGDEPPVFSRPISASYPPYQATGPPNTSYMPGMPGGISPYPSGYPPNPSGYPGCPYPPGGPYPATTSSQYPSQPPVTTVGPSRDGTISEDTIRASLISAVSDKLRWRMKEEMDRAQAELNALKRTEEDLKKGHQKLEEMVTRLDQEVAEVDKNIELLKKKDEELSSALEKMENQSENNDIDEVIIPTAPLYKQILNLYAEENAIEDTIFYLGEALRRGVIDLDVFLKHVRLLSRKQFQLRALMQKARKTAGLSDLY
# Summary of the method: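 Fluorescence polarization binding assay: Tsg101 binding domain (10 uM final) pre-dispensed with compounds, then FITC-labeled PTAP-motif peptide (50 nM final) added; 20 min at r.t. in HEPES pH 7.5 buffer with NaCl, Tween 20, EDTA, TCEP.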
# [6] = target: Rap guanine nucleotide exchange factor 3 (Homo sapiens) (UniProt O95398); experiment: Counterscreen qHTS for antagonist of cAMP-regulated guanine nucleotide exchange factor 3 (EPAC1) (AID 1645888);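 also: fluorescence loss as bound BODIPY-GDP is released from Rap1B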
# Summary of the method: as §1
# [7] = qHTS for Inhibitors of Plasmodium falciparum (GB4) proliferation (AID 504315); also: nearly all actives have a fitted effect of over 50% in size
# Summary of the method: (§2)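 Erythrocytes infected with P. falciparum line (0.3% parasitemia, 2.5% hematocrit final) incubated with compounds 72 h at 37 °C, 5% CO2; SYBR Green lysis buffer added, fluorescence read next day. Normalized to 0.29 uM artemisinin and DMSO.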
# [8] = qHTS for Inhibitors of Plasmodium falciparum (CP250) proliferation (AID 504320)
# Summary of the method: as §2
# [9] = target: Tyrosyl-DNA phosphodiesterase 1 (Homo sapiens) (UniProt Q9NUW8); experiment: Confirmation Assay for Inhibitors of Tyrosyl-DNA Phosphodiesterase (TDP1) (AID 489007); conditions: recombinant human TDP1 enzymatic activity, dose-response; also: potency is read from the fitted curve at half-maximal effect; nearly all actives have a fitted effect of over 40% in size
# Sequence of Tyrosyl-DNA phosphodiesterase 1 (Homo sapiens) (Q9NUW8 whole entry, looked up): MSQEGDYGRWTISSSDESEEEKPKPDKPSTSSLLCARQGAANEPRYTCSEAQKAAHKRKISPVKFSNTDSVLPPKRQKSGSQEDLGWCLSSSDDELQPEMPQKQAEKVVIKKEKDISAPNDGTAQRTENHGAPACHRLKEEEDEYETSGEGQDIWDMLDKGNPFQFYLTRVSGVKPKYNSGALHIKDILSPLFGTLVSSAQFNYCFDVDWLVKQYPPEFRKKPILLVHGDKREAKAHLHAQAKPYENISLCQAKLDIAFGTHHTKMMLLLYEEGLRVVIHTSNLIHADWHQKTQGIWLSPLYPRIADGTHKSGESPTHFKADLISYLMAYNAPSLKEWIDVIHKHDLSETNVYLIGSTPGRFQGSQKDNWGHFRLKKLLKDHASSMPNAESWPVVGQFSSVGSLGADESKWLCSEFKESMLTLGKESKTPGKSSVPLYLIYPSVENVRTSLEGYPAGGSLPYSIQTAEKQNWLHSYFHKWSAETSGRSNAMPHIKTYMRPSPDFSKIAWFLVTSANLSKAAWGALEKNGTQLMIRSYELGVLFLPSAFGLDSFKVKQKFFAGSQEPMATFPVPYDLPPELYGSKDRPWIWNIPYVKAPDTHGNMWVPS
# Summary of the method: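 Tdp1 1 nM + cpd, 15 min RT; add biotin/phosphotyrosine-FITC oligo 15 nM, 5 min RT; add AS donor/acceptor beads 10 ug/ml, 10 min RT; read AlphaScreen. No-enzyme wells = max signal.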
# [10] = target: Glucocorticoid receptor (Homo sapiens) (UniProt P04150); experiment: GR-GFP Redistribution (AID 450;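 active = compounds whose dose series gives a full or clear partial fitted curve of increased nuclear translocation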; also: potency is read from the fitted curve at half-maximal effect); conditions: U2OS GR-GFP nuclear translocation, laser cytometry, 2 h
# Sequence of Glucocorticoid receptor (Homo sapiens) (P04150 whole entry, looked up, the tested form may be a part): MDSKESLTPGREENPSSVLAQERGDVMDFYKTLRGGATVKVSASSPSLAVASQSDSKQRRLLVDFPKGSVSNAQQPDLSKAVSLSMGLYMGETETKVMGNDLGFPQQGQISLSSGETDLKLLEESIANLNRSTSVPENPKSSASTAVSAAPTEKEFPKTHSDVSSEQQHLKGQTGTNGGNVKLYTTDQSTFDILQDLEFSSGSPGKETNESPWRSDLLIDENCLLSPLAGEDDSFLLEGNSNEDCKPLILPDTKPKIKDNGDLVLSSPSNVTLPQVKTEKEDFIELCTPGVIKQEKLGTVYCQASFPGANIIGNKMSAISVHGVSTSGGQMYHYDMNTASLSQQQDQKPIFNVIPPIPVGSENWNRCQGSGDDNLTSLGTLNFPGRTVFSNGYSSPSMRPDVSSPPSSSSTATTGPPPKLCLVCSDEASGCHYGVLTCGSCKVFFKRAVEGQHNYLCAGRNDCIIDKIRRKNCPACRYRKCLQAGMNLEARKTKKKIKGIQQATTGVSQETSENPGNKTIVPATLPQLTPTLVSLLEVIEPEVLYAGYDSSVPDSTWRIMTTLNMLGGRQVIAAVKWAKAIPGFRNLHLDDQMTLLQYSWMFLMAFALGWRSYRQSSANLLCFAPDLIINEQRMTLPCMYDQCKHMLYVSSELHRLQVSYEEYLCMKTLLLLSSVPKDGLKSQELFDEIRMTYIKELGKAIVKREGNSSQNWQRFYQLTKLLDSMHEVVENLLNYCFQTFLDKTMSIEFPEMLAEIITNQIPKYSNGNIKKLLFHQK
# [11] = target: Glucocorticoid receptor (Homo sapiens) (UniProt P04150); experiment: GR-EFC Redistribution (AID 451; calls by dose curve; also: potency is read from the fitted curve at half-maximal effect); conditions: CHO-K1 GR-EFC translocation, beta-gal luminescence, 2 h
# Summary of the method: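 CHO-K1 cells expressing nuclear EA and GR-ED fragments of b-gal; compounds titrated up to 46 uM final, 2 h at 37 C. GR nuclear translocation read as complemented b-gal luminescence after 1 h RT detection.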
# [12] = target: Mitogen-activated protein kinase 10 (Mus musculus) (UniProt Q61831); experiment: JNK3 AlphaScreen Assay (AID 530; active = well fitted curve in either direction with a large enough effect, not every such curve was filed as active;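 also: kinase came from lysate of stimulated human HepG2 cells; signal reports phosphorylation of biotinylated GST-cJun 1-79 at Ser73 with 10 µM ATP; series mostly up to about 57 µM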)
# Summary of the method: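 Pre-activated (IL-1β/TNFα) JNK3 in HepG2 lysates phosphorylates biotin-GST-cJun(1-79), 10 uM ATP; anti-phospho-cJun(Ser73) AlphaScreen read at room temperature, pH 7.6 Tris buffer. Compounds pre-incubated 15 min as titrations.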
# [13] = target: 3',5'-cyclic-AMP phosphodiesterase 4B (Homo sapiens) (UniProt Q07343); experiment: qHTS Assay for Inhibitors of PDE-IV (AID 607; active = well fitted activation curve with a large enough effect in the main read-out, with a control signal flat, not every such curve was filed as active)
# Summary of the method: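 Live HEK293 cells with a modified cyclic nucleotide-gated (CNG) channel report intracellular cAMP via membrane-potential dye fluorescence (ex 535/em 590 nm). Endogenous PDE-IV was targeted. Compounds were tested at up to 22.9 uM final; RO 20-1724 100 uM served as control.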
# [14] = target: Cytochrome P450 3A4 (Homo sapiens) (UniProt P08684); experiment: qHTS Assay for Inhibitors and Substrates of Cytochrome P450 3A4 (AID 884); also: potency is read from the fitted curve at half-maximal effect; nearly all actives have a fitted effect of over 50% in size
# Sequence of Cytochrome P450 3A4 (Homo sapiens) (P08684 whole entry, looked up): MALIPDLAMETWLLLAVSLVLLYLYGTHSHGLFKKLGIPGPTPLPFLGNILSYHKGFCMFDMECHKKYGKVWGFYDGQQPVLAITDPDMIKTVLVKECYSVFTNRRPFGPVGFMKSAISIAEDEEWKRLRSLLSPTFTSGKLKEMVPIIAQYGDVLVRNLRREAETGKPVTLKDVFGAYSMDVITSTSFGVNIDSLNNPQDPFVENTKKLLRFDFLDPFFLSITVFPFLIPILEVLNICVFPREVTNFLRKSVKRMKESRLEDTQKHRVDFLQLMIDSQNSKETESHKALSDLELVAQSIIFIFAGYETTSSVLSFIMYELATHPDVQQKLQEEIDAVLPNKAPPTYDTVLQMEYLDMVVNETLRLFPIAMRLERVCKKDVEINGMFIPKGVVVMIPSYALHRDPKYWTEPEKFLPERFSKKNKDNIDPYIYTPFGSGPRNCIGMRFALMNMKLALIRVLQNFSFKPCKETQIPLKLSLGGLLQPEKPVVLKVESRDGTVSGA
# Summary of the method: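 20 nM human CYP3A4 with 25 uM Luciferin-PPXE (at KM) in 200 mM KPO4, preincubated 10 min with compound; NADPH regeneration started a 60 min RT reaction. Luciferin detected by luminescence, normalized to 57 uM ketoconazole as full inhibition.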
# [15] = target: Cytochrome P450 3A4 (Homo sapiens) (UniProt P08684); experiment: qHTS Assay for Activators of Cytochrome P450 3A4 (AID 885); also: nearly all actives have a fitted effect of over 65% in size
# Summary of the method: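 Quantitative HTS format: compounds preincubated with 20nM human CYP3A4 and Luciferin-PPXE substrate at KM, reaction started by NADPH regeneration, stopped after 60 min, luciferase luminescence read 20 min later.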
# [16] = target: Cytochrome P450 2D6 (Homo sapiens) (UniProt P10635); experiment: qHTS Assay for Inhibitors and Substrates of Cytochrome P450 2D6 (AID 891); also: potency is read from the fitted curve at half-maximal effect; nearly all actives have a fitted effect of over 60% in size
# Summary of the method: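 Human CYP2D6 (5 nM) with 30 uM Luciferin-ME EGE (at Km) in 100 mM KPO4, compound preincubated 10 min, then NADPH regeneration system for 60 min at room temperature. Luciferin read by luminescence; normalized to 1.43 uM quinidine.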
# [17] = target: Cytochrome P450 2C19 (Homo sapiens) (UniProt P33261); experiment: qHTS Assay for Inhibitors and Substrates of Cytochrome P450 2C19 (AID 899); also: potency is read from the fitted curve at half-maximal effect; nearly all actives have a fitted effect of over 60% in size
# Sequence of Cytochrome P450 2C19 (Homo sapiens) (P33261 whole entry, looked up): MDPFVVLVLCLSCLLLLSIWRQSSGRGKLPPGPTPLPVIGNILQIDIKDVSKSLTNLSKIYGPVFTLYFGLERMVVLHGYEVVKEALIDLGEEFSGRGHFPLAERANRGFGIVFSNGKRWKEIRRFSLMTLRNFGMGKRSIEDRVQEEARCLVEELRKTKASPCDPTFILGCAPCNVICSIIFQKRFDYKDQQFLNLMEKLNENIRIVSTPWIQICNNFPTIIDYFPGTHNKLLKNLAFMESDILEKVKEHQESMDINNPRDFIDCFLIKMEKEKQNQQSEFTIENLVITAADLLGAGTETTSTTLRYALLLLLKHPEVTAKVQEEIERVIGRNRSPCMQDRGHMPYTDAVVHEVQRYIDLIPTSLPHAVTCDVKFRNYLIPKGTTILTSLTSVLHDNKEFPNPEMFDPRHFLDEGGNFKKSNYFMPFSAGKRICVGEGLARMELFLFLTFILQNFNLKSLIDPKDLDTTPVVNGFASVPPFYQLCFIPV
# Summary of the method: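 5 nM human CYP2C19 with 10uM Luciferin-H EGE (at KM) in 50mM KPO4, compound preincubated 10 min at 37C, then NADPH regeneration for 60 min at 37C. Luciferin read by luminescence after detection reagent; normalized to 57uM ketoconazole as full inhibition.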
smiles,measurement,setting,value
FC(F)(F)c1cccc(CN2CCC(c3cc(-c4cccs4)n[nH]3)CC2)c1,Potency,[1],inactive
same,Potency,[2],inactive
same,Potency,[3],inactive
same,Potency,[4],inactive
COc1ccc(OC)c2c1C(=O)c1ccccc1C2=O,Potency,[5],14.6 µM (active)
same,Potency,[1],inactive
same,Potency,[2],inactive
same,Potency,[3],inactive
same,Potency,[6],inactive
Cc1c2cc(O)c(=O)cc-2oc2cc(O)c(O)cc12,Potency,[5],1.83 µM (active)
same,Potency,[1],inactive
same,activation,[2],"-3.29% [at 17.1 µM, percent relative to cAMP agonist control]"
same,Potency,[3],inactive
same,"activity change, negative = inhibition",[6],-2.73% [at 30.8 µM]
same,activation,[4],0.526% [at 30.8 µM]
C/C(=N\NS(=O)(=O)c1ccc(C(C)(C)C)cc1)c1ccccc1,Potency,[1],inactive
same,activation,[2],"13.7% [at 17.1 µM, percent relative to cAMP agonist control]"
same,Potency,[3],inactive
same,activation,[4],25% [at 30.8 µM]
CCc1nc2ccc(C(=O)Nc3ccc(NC(C)=O)cc3)cn2c1N(C)CCC(C)C,Potency,[1],inactive
same,Potency,[2],inactive
same,Potency,[3],inactive
same,Potency,[4],inactive
CC1(OC(=O)C2CCCC2)C(=O)C=C2C=C(c3ccsc3)N(Cc3ccco3)C=C2C1=O (stereo unspecified),outcome,[7],inactive
same,outcome,[8],inactive
same,Potency,[1],inactive
same,Potency,[2],inactive
same,Potency,[3],inactive
same,Potency,[6],inactive
O=C(NNC(=O)c1cc2cc(Br)ccc2oc1=O)c1ccc(O)cc1O,Potency,[9],56.2 µM (active)
same,Potency,[1],inactive
same,Potency,[2],inactive
same,Potency,[3],inactive
same,Potency,[6],inactive
COc1cccc(C(=O)/C=C/c2ccc(OCC#N)c(OC)c2)c1,Potency,[1],inactive
same,activation,[2],"0% [at 17.1 µM, percent relative to cAMP agonist control]"
same,Potency,[3],inactive
same,activation,[4],12.6% [at 30.8 µM]
O=C1C=C(NCCc2cc(Br)c(O)c(Br)c2)C(=O)c2ncccc21,Potency,[10],> 46 µM
same,Potency,[11],> 9.22 µM
same,"activity change, negative = inhibition",[12],0.257% [at 11.4 µM]
same,Potency,[13],inactive
same,Potency,[14],3.16 µM (active)
same,"activity change, positive = activation",[15],-62.8% [at 11.4 µM]
same,Potency,[16],1.58 µM (active)
same,Potency,[17],0.501 µM (active)
same,Potency,[1],inactive
same,activation,[2],"5.19% [at 17.1 µM, percent relative to cAMP agonist control]"
same,Potency,[3],inactive
same,"activity change, negative = inhibition",[6],-20.2% [at 30.8 µM]
same,activation,[4],14.9% [at 30.8 µM]
